Experimental findings from PubChem BioAssay AID1030 (National Center for Advancing Translational Sciences (NCATS), 2008) are described below.

In all, about 220,000 compounds went through this assay and about 16,000 (7.3%) were called active. Entries that show only a call come without a potency. Inconclusive results (about 25%) are left out. The sample holds actives, similar compounds and a random draw of the others, so the mix is not that of the screen. Unmarked numbers belong to inactive results. Calls come from the whole dose curve; as a rule, active = well fitted inhibition curve with a large enough effect (not every such curve was filed as active); inconclusive = small, poorly fitted or top-dose-only effect, or another doubt; inactive = no such curve, though single readings can be large or run the other way.
Potency is the fitted concentration of half-maximal effect.

Aldehyde dehydrogenase 1A1 (Homo sapiens), sequence (P00352 whole entry, looked up): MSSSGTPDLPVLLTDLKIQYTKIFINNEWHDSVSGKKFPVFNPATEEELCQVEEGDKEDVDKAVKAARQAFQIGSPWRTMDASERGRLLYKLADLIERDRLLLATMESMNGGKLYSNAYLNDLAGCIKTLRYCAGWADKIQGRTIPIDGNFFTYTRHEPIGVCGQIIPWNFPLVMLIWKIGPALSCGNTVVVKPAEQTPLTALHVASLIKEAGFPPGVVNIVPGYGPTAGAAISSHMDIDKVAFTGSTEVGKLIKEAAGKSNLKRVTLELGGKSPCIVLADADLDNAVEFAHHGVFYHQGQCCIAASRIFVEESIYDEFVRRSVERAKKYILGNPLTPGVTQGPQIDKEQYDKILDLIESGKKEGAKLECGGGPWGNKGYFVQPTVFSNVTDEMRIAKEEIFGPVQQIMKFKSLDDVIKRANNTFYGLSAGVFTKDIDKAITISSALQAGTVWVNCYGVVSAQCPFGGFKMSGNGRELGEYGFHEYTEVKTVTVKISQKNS

The experiment addresses Aldehyde dehydrogenase 1A1 (Homo sapiens) (UniProt P00352). The experiment can be described thus: qHTS Assay for Inhibitors of Aldehyde Dehydrogenase 1 (ALDH1A1). As to conditions: Purified ALDH1A1, NADH fluorescence, propionaldehyde substrate; series mostly up to 75.3 µM.
Regarding `CCCCNC(=O)CSc1nc2ccc(NC(=O)CSc3nnc(N)s3)cc2s1`, the Potency was 20 µM (active).

For `Cc1ccc(OC(=O)c2cc3ccccc3o2)cc1`, the Potency entry is “inactive”.

In the case of `Cc1ccc(C2=NN(C(=O)COc3ncnc4ccccc34)C(c3ccco3)C2)cc1` (stereo not drawn), the Potency result was “inactive”.

For `O=C(Nn1cnc2ccccc2c1=O)c1ccc([N+](=O)[O-])cc1Cl`, the Potency entry is “inactive”.

Regarding `COC(=O)C(C)N=Cc1ccccc1` (stereo not drawn), the Potency entry is “inactive”.

Consider `c1ccc(-c2cc(N3CCCCC3)c3ccccc3n2)cc1`, for which the Potency entry is “inactive”.

On to `Cc1cnc(NC(=O)CSc2nnc(-c3ccccc3)n2Cc2ccccc2)s1`, for which the Potency result was “inactive”.

In the case of `CSc1ccc(/C=N/N2CCN(Cc3ccccc3Cl)CC2)cc1`, the Potency entry is “inactive”.

As for `COC(=O)CCCC1=CC2=CC(=O)C(C)(OC(=O)c3cccs3)C(=O)C2=CN1CC1CC1` (stereo not drawn), the activity, negative = inhibition was -4.48% [at 13.5 µM].

As to `COC(=O)C1=C(C(=O)OC)[C@@H]2Nc3ccccc3[C@@]23C[C@@H](C(=O)OC)N(S(=O)(=O)c2ccc([N+](=O)[O-])cc2)C3=N1`, the activity, negative = inhibition was -1.68% [at 13.5 µM].

`O=C(Cl)c1ccccc1[N+](=O)[O-]`: the Potency result was “inactive”.

Take `CCN(C(=O)CN1CCN(Cc2ccccc2)CC1)c1c(N)n(Cc2ccccc2)c(=O)[nH]c1=O`: the Potency entry was “inactive”.

For `CC(C)C(C)(C#N)NC(=O)CSc1nc2scc(-c3ccccc3)c2c(=O)[nH]1` (stereo not drawn), the Potency was 11.2 µM (active).

Regarding `Cc1c(C=O)n(C)n(-c2ccccc2)c1=O`, the Potency entry is “inactive”.

Turning to `O=C(CSc1nc(-c2ccccc2)cs1)Nc1cccc([N+](=O)[O-])c1`, the Potency result is “inactive”.

Regarding `O=C(NCc1ccco1)c1cc2sccc2n1Cc1ccc(F)cc1`, the Potency result was “inactive”.

In the case of `CCS(=O)(=O)c1cc([N+](=O)[O-])c(Sc2ccccc2N)s1`, the Potency is 3.55 µM (active).

Take `O=C1CC(c2ccccc2)CC(O)=C1C=NCCN1CCOCC1` (stereo not drawn): the Potency entry was “inactive”.

For the molecule `CCSC1=C(C#N)C(=O)n2c1cc1c2CCCC1`, the Potency was 4.47 µM (active).

In the case of `COc1ccc(C(=O)NC(=O)CSc2nnc(-c3ccco3)n2-c2ccccc2)cc1`, the Potency is 31.6 µM (active).

Turning to `CNC(=O)c1c(NC(NC(=O)c2ccco2)C(=O)c2ccc(Cl)cc2)sc2c1CCCC2` (stereo not drawn), the Potency is 14.1 µM (active).

Take `C[C@H]1Cc2c(-c3ccccc3)nc3c(c2CO1)CN(S(=O)(=O)c1ccc(Cl)c2nonc12)CC3`: the activity, negative = inhibition is -9.79% [at 13.5 µM].

On to `CCOCCCn1c(NN)nc2ccccc2c1=O`, for which the Potency entry was “inactive”.

With `O=c1[nH]c2cccnc2n(CCNc2ncc(C(F)(F)F)cc2Cl)c1=O`, the Potency result is “inactive”.

Regarding `CC1=C(C(=O)Nc2ccccc2)C(c2cccs2)C(C#N)=C(SCC#N)N1` (stereo not drawn), the Potency was 22.4 µM (active).

In the case of `C=CCOC(=O)NC(c1ccc(F)c(F)c1)C(C(=O)COC)C(=O)OC` (stereo not drawn), the Potency result was “inactive”.

With `NC(=O)Cc1nc2scc(-c3ccc(Cl)cc3)c2c(=O)[nH]1`, the Potency result was “inactive”.

`CN1CCC(=NNC(=O)c2ccc(N(Cc3ccc(Cl)cc3)S(C)(=O)=O)cc2)CC1`: the Potency is 8.91 µM (active).

For `CCCNS(=O)(=O)c1ccc2c(c1)CCCN2C(C)=O`, the Potency is 22.4 µM (active).

Turning to `COCC1CCCN(Cc2nc(-c3ccc4c(c3)OCO4)no2)C1` (stereo not drawn), the Potency result is “inactive”.

As to `COc1ccc(CCn2c(NCCCN3CCOCC3)nc3c2c(=O)[nH]c(=O)n3C)cc1`, the Potency entry is “inactive”.

On to `CCOc1ccc(/C=C(/NC(=O)c2ccccc2)C(=O)NCCC(=O)O)cc1`, for which the Potency result was “inactive”.

Regarding `CCOc1ccc(NC(=O)CC2C(=O)N(c3ccccc3)C(=O)N2CCOC)cc1` (stereo not drawn), the Potency was 15.8 µM (active).

Regarding `CCCCN(C(=O)c1ccc(OC(F)(F)F)cc1)c1c(N)n(CCC)c(=O)[nH]c1=O`, the Potency result was “inactive”.

As for `Cc1nc2ccccn2c1C(=O)NN=C1CCN(C)CC1`, the Potency is 20 µM (active).

Take `O=c1cnnc(Nc2ccccc2)[nH]1`: the Potency result is “inactive”.

Take `O=C(Nc1cccc(Cl)c1)c1cc([N+](=O)[O-])ccc1N1CCN(CCO)CC1`: the Potency result was “inactive”.

In the case of `Cc1ccc(C(C)(C)C)c(OCCCCN2CCCC2)c1`, the Potency entry was “inactive”.

For the molecule `Cn1nnnc1NCc1ccc(Cl)c(Cl)c1`, the Potency entry was “inactive”.

As to `COc1ccc(CCc2nnc(CCC(=O)NCc3cnn(-c4ccccc4C)c3)o2)cc1`, the Potency result was “inactive”.

With `CCOC(=O)N1CCN(C(=O)CN(c2ccc(C)c(C)c2)S(=O)(=O)c2ccccc2)CC1`, the Potency entry is “inactive”.

Regarding `CC1(C)CC(N(Cc2ccccc2)C(=O)Cc2ccccc2)CCO1` (stereo not drawn), the Potency result is “inactive”.

For the molecule `CCCCS(=O)(=O)N1C2=NC(C(=O)OC)=C(C(=O)OC)[C@@H]3N(Cc4ccccc4)c4ccccc4[C@]23C[C@H]1C(=O)OC`, the activity, negative = inhibition was 1.36% [at 13.5 µM].

Regarding `CCNC(=O)N1c2ccccc2Sc2ccccc21`, the Potency entry was “inactive”.

With `OCCC1CN(Cc2ccc(Oc3ncccn3)cc2)CCN1CCc1ccccc1` (stereo not drawn), the Potency entry is “inactive”.

Take `S=C(Nc1ccc(Br)cc1Cl)NC1CCN(Cc2ccccc2)CC1`: the Potency was 0.631 µM (active).

With `C=CCOC(=O)C1=C(C)NC(SCC(=O)OCC)=C(C#N)C1c1ccc(C)cc1` (stereo not drawn), the Potency result is “inactive”.

`Cc1ccc(C(=O)NC(=S)NCc2cccnc2)cc1`: the Potency result was “inactive”.

In the case of `O=C(NC1CCC(O)CC1)c1ccc(S(=O)(=O)NCc2ccco2)cc1` (stereo not drawn), the Potency result is “inactive”.

As to `CC1=C/C(=N\OS(=O)(=O)c2ccccc2)C=CC1=O`, the Potency was 11.2 µM (active).

Take `O=C(O)c1cccc(S(=O)(=O)NCCO)c1`: the activity, negative = inhibition was -6.88% [at 13.5 µM].

Take `CC(=O)C1=C(C)NC(C)=C(C(C)=O)C1c1cn(-c2ccccc2)nc1-c1cccs1`: the Potency entry is “inactive”.

Take `Cc1ccc(/C=C/C(=O)Nc2cc(S(=O)(=O)N3CCCCCC3)ccc2OCC(F)(F)F)o1`: the Potency is 28.2 µM (active).

Take `O=C(CCNS(=O)(=O)c1ccc(Br)s1)NCc1ccccc1Cl`: the Potency result is “inactive”.

Take `C=CCn1c(-c2ccccc2OCC)n[nH]c1=S`: the Potency result is “inactive”.

`CC1=C(C)C(=O)OC(C(C)C2CCC3C4CC=C5CC(OC6OC(COC7OC(CO)C(O)C(O)C7O)C(O)C(O)C6O)CC(O)C5(C)C4CCC23C)C1` (stereo not drawn): the Potency result is “inactive”.

`O=C(COC(=O)c1cnccn1)Nc1cccc2ccccc12`: the Potency result is “inactive”.

In the case of `CCCCCCCCCCCCCCCCO`, the Potency result was “inactive”.
